According to PubChem BioAssay AID624126 (The Scripps Research Institute Molecular Screening Center, 2012):
Among all 360,000 compounds or so, about 1,400 (0.39%) were called active. This is one part of a sample in which actives are shown more often than they occur. A number with no mark means an inactive call.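 The calls were made as follows: active = activation above its plate's cutoff, the mean activation of sample wells plus 3 SD; inactive = the rest.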

target: Muscarinic acetylcholine receptor M4 (Homo sapiens) (UniProt P08173); assay: human M4 muscarinic receptor positive allosteric modulators, primary screen, CHO-K1 cells, Fluo-8 calcium fluorescence (AID 624126); details: CHO-K1 hM4/Gqi5, Fluo-8 calcium fluorescence, ACh EC20; at 3 µM; stronger effect = higher value; 0% = ACh EC20, 100% = maximal ACh
Sequence (P08173 whole entry, looked up): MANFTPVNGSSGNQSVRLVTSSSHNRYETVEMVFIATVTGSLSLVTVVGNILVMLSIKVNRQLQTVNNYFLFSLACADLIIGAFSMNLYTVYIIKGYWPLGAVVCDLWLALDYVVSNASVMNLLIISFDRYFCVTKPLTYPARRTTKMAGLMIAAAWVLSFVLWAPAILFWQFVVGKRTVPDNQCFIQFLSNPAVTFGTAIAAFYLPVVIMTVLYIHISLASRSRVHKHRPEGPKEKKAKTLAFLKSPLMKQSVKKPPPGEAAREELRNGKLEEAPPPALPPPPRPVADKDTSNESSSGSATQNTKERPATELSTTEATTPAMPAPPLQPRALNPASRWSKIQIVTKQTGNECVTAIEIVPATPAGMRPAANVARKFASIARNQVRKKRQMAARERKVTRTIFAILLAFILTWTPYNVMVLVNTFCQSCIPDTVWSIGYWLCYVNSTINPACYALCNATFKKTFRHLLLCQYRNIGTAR

SMILES | activation
O=C(NCCOc1ccccc1)N1[C@H]2CC[C@@H]1C=C(c1ccc(F)cc1OCc1ccccc1)C2 | -2.49%
O=C(O)CCS(=O)(=O)c1ccc(-c2ccccc2)cc1 | 20.7% (active)
COCCNc1nnc(SCC(=O)NNC(=O)c2ccco2)s1 | 2.78%
O=S(=O)(Nc1ncccn1)c1ccc(NS(=O)(=O)c2cccc(Cl)c2Cl)cc1 | 3.83%
Cc1cccc2cc3c(N)c(C(=O)N4CCCc5ccccc54)sc3nc12 | -7.18%
O=C(NC1CCCCC1)C1CCCN(S(=O)(=O)c2ccc(Br)s2)C1 (stereo not drawn) | -0.65%
COCCn1c(SCC(=O)Nc2ccc(F)cc2F)nc2c(c1=O)SCC2 | 0.05%
CCCn1nc(NS(=O)(=O)c2ccccc2)c2cc3cc(C)ccc3nc21 | 9.07%
COc1ccc(CCNC(=O)CN2C(=O)CCSc3ccccc32)c(OC)c1 | 0.14%
COC(=O)c1scc(S(=O)(=O)C(C)(C)C)c1-n1cccc1 | -11.5%
COc1ccc(C(=O)C2CCCN(C(=O)c3ccc(OC)o3)C2)c(C)c1 (stereo not drawn) | -1.21%
O=C(NCCNc1ccccc1[N+](=O)[O-])c1ccccc1F | -0.9%
COc1cc(CC(=O)N2CCC(n3nccc3NC(=O)C3CC3)CC2)cc(OC)c1OC | 0.58%
Cc1cc2[nH]ncc2cc1NC(=S)NC(=O)c1ccccc1 | 31.9% (active)
COc1cccc(NC(=O)Cn2c3ccccc3c3nc4n(c(=O)c32)CCS4)c1 | 7.32%
O=C(c1ccc(S(=O)(=O)NCc2ccco2)cc1)N1CCN(c2ccccc2)CC1 | 18.3%
COc1ccc(N2CCN(C(c3cc4ccc(C)cc4[nH]c3=O)c3nnnn3C3CCCC3)CC2)cc1 (stereo not drawn) | -3.66%
CC(C#N)(NC(=O)CN1CCN(S(=O)(=O)c2cc(C(F)(F)F)ccc2Cl)CC1)C1CC1 (stereo not drawn) | 0.11%
CC(=O)n1cc([C@@H]2C=C(C(=O)N3CCN(Cc4ccc5c(c4)OCO5)CC3)O[C@H](OCc3ccc(CO)cc3)C2)c2ccccc21 | -4.81%
CC(C(=O)NCCc1ccc(S(N)(=O)=O)cc1)N1C(=O)CC(C)(C)Sc2ccccc21 (stereo not drawn) | -2.13%

SMILES | activation
COC(=O)c1ccc(OC(=O)c2nn(C)cc2Cl)c(OC)c1 | 22% (active)
COc1ccc(OC)c(S(=O)(=O)N2CCCC(C(=O)N3CCC(C(N)=O)CC3)C2)c1 (stereo not drawn) | 6.48%
CCOC(=O)c1c(CN(C)C)n(-c2ccccc2)c2cc(Br)c(O)cc12 | 1.89%
O=C(CSc1nnc(-c2c[nH]c3ccccc23)n1-c1ccc(F)cc1)NCc1ccco1 | 32.8% (active)
CCn1c(SCC(=O)Nc2cc(C)ccc2C)nnc1-c1cnccn1 | 35.7% (active)
O=C(CCc1nc(-c2ccccc2)no1)Nc1cccc(C(=O)NC2CC2)c1 | 10.1%
Cc1[nH]c2c(C(=O)N3CCCC(CCC(=O)NCc4ccccc4F)C3)cccc2c1C (stereo not drawn) | -3.21%
COc1ccccc1CN1CCCC(N2CCN(c3ccc(F)cc3)CC2)C1 (stereo not drawn) | -7.29%
Cc1cc(NS(=O)(=O)c2ccc(NC(=O)c3cccc(OC(F)F)c3)cc2)nc(C)n1 | 3.12%
O=C(COC(=O)c1ncc(Cl)c(Cl)c1Cl)NCc1ccccc1 | 16.7%
CCC(=O)c1cc(F)ccc1OCC(=O)Nc1ccc2c(c1)OCCO2 | -4.48%
Cn1c(SCC(=O)c2ccccc2)ncc(C(=O)Nc2ccc(F)cc2)c1=O | 21.6% (active)
COc1cccc(CNCCc2c[nH]c3ccccc23)c1OCc1ccccc1F | -8.42%
O=C(CCC(=O)OCC(F)(F)C(F)F)NCc1ccccc1 | -1.61%
O=C1CN(C(=O)CN2C(=O)NC3(CCCCC3)C2=O)c2ccccc2N1 | 3.42%
COc1ccc(NC(=O)CCn2ccnc2)c(OC)c1 | -8.61%
CCS(=O)(=O)Nc1cccc(-c2cc(-c3ccccc3)c3cc(C)ccc3n2)c1 | -23%
COC(=O)c1ccc(COC(=O)c2cnc(Cl)c(Cl)c2)cc1 | 1.26%
O=C1NC[C@@H](c2ccccc2)OC(=O)[C@H](Cc2ccc(F)cc2)CC/C=C/C[C@H]1CC(=O)N(CCO)Cc1ccccc1 | -11.5%
CCc1nnc(NS(=O)(=O)c2ccc(NC(=S)NC(=O)/C=C/c3cccs3)cc2)s1 | -0.35%

SMILES | activation
CC(=O)NCC(=O)N(C)C(C(=O)Nc1ccc2c(c1)OCCO2)c1ccccc1 (stereo not drawn) | 16.8% (active)
CCOC(=O)c1sc(NC(=O)CSc2n[nH]c(CC)n2)nc1C | -9.01%
CC1=NN(C(=O)CCCc2ccccc2)C(O)(C(F)(F)F)C1 (stereo not drawn) | 9.78%
Cn1c(NC(=O)c2ccco2)c(-c2ccccc2Cl)c(=O)c2ccccc21 | 31% (active)
COc1cc(/C=C/C(=O)N2CCc3ccccc3C2)cc(OC)c1OC | -4.53%
CCCCc1ccc(NC(=S)N2CCCC(CO)C2)cc1 (stereo not drawn) | 0.72%
CC(Sc1ncnc2c1cnn2-c1ccccc1)C(=O)Nc1ccc(N2CCOCC2)cc1 (stereo not drawn) | 23.6% (active)
CCOc1ccc(-n2c(SCC(=O)Nc3cc(C(=O)O)ccc3Cl)nc3ccccc3c2=O)cc1 | 17.1% (active)
CN1CCN(C(=O)N2c3ccccc3CCc3ccccc32)CC1 | -20.3%
O=C(CCS(=O)(=O)c1ccccc1)NC1CCCC1 | 2.49%
Cc1cnc(C(=O)N2CCCC(N3CCN(c4ccccc4F)CC3)C2)cn1 (stereo not drawn) | 6.32%
O=C(NCc1ccccc1Cl)C(=O)NCC1CCCN1S(=O)(=O)c1cccs1 (stereo not drawn) | -2.08%
Cc1cc(OC(C)C(=O)Nc2ccc(S(=O)(=O)Nc3onc(C)c3C)cc2)cc(C)c1Cl (stereo not drawn) | -0.5%
CN1CCN(S(=O)(=O)c2cccc(C(=O)Nc3cccc(S(N)(=O)=O)c3)c2)CC1 | -0.95%
CCOc1cc(C)c(Cl)cc1S(=O)(=O)n1nnc2ccccc21 | 6.7%
C/C(=N\NC(=O)c1cccc([N+](=O)[O-])c1)c1cccnc1 | 1.53%
COc1ccc(-n2c(C)cc(C(=O)CN3C(=O)NC4(CCc5ccccc54)C3=O)c2C)cc1 (stereo not drawn) | -7.44%
CC(C)NC(=O)C(=O)N/N=C/c1ccco1 | 23.7% (active)
